# Experimental data published in PubChem BioAssay (EPA / NIEHS).
# “And” between values parts separate entries of the source, which are not always exact repeats. Equal entries are not always repeated. Records with an inconclusive call do not appear. Where a structure was tested more than once in an assay, its records may differ in their call. The source made the active and inactive calls. Rule for the calls, unless noted: active = hit-call score of the fitted dose curve at least 0.9, where 1 is the maximum; inactive = score below 0.9.
# Test system: not listed separately
# Experiment: CCTE_Mundy_HCI_hNP1_Casp3_7: CCTE's Caspase-Glo 3/7 Assay in human neuroprogenitor cells for Apoptosis, Mundy Lab (AID 2284240)
# Conditions: not given
# How it was run: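 Apoptosis is scored by activated caspase-3/7 luminescence in WA09-derived neural progenitor cells, measured 26.5 h after chemical dosing. Values represent gain of signal relative to DMSO vehicle.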
SMILES,AC50,outcome
CCCCC(CC)COC(=O)COc1ccc(Cl)cc1C (configuration not stated),50 µM (active),
CC(C)Cc1ccc(C(C)C(=O)O)cc1 (configuration not stated),,inactive
c1ccc2scnc2c1,,inactive
N[C@@H](CCC(=O)O)C(=O)O,,inactive
N#CCCNCCC#N,,inactive

# Test system: not listed separately
# Experiment: CCTE_Mundy_HCI_hNP1_CellTiter: CCTE's Cell Titer-Glo 2 Assay in human neuroprogenitor cells for Viability, Mundy Lab (AID 2284241; active = hit-call score of the fitted dose curve at least 0.9, where 1 is the maximum)
# Conditions: not given
# How it was run: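 Human neural progenitor cells (hNP1, WA09-derived) were plated on poly-L-ornithine/laminin and grown 40 to 44 hours at 37 °C, 5% CO2 before chemical addition. Twenty-four hours later, ATP was measured by CellTiter-Glo luminescence; loss of signal versus DMSO indicates reduced viability.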
row,SMILES,outcome
1,CC(C)Cc1ccc(C(C)C(=O)O)cc1 (configuration not stated),inactive
2,N[C@@H](CCC(=O)O)C(=O)O,inactive
3,N#CCCNCCC#N,inactive

# Test system: not listed separately
# Experiment: CCTE_Mundy_HCI_Cortical_Synap_Neur_Matur_NeuronCount: CCTE's Synaptogenesis and Neurite Maturation Assay in rat cortical cells for Neuron Count, Mundy Lab (AID 2284242; active = hit-call score of the fitted dose curve at least 0.9, where 1 is the maximum;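 for AC50: neuron number from Hoechst nuclei and MAP2 staining by high-content imaging; hits reduce neuron count versus DMSO baseline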)
# Conditions: not given
# Protocol: CCTE_Mundy_HCI_Cortical_Synap&Neurite_Matur is a multiplexed, cell-based-readout assay that uses rat primary cortical cells with measurements taken at 288.33 hours after chemical dosing in a microplate: 96-well plate.CCTE_Mundy_HCI_Cortical_Synap_Neur_Matur_NeuronCount is one of eight components of the CCTE_Mundy_HCI_Cortical_Synap&Neurite_Matur assay. It measures cell viability related to number of neurons using High Content Imaging of fluorescently labelled markers.[…] Using a type of morphology reporter, loss -of-signal activity can be used to understand developmental effects.
# Cells are plated onto 96 well plates and allowed 2 hr for attachment to the substrate. At days in vitro (DIV) 5, Cytosine Arabinoside (AraC) is added to arrest glial cell growth. Chemicals are dosed and a media change is performed at DIV 7 of differentiation and is continued through DIV 12 when the experiment is terminated. Cells are fixed with […] and Hoechst Dye. Cells are stained using Millipore Mouse anti-MAP2MAB3418 (1:800) and Millipore Rabbit anti-Synaptophysinsc-1750 (1:250) primary antibodies and Alexa Fluor-488 goat anti-mouse and AlexaFluor-546 goat anti-rabbit secondary antibodies to label neuronal cell nuclei, synapses and neurites. A Cellomics ArrayScan VTi HCS Reader is used for automated image acquisition and analysis of neurite outgrowth.
SMILES,AC50,outcome
CCCCC(CC)COC(=O)COc1ccc(Cl)cc1C (configuration not stated),11.9 µM (active),
CC(C)Cc1ccc(C(C)C(=O)O)cc1 (configuration not stated),,inactive
N[C@@H](CCC(=O)O)C(=O)O,,inactive

# Read-out: Actin alpha 1 (ACTA1), ACTA1 (gene 58)
# Experiment: BSK_MyoF_ACTA1: BioMAP Diversity Plus: MyoF Assay for Actin alpha 1 (ACTA1) Biomarker Activity (AID 2284244)
# Conditions: primary human lung fibroblasts
# How it was run: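 MyoF fibroblast system (human lung); a-SMA quantified via ELISA at 24 h; DMSO-normalised, gain-of-signal endpoint.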
SMILES,outcome,AC50
O=C1OC2(c3ccc(O)cc3Oc3cc(O)ccc32)c2ccccc21,inactive,
CC=CC(=O)C1=C(C)C=CCC1(C)C,inactive,
c1ccc(Sc2ccccc2)cc1,,30.8 µM (active)
O=C(O)C(F)(F)OC(F)(F)C(F)(F)OC(F)(F)C(F)(F)C(F)(F)C(F)(F)F,inactive,
CCCCCCCC1CCCC1=O (configuration not stated),inactive,
CCC(=O)OCC=Cc1ccccc1,inactive,
CC(C)Cc1ccc(C(C)C(=O)O)cc1 (configuration not stated),inactive,
CC(=O)CCC=C(C)CCC=C(C)C,inactive,
CCOC(=O)C=Cc1ccccc1,inactive,
C=C1CC/C=C(\C)CC[C@@H]2[C@@H]1CC2(C)C,,14.9 µM (active)
O=S1(=O)CC(Cl)(Cl)C(Cl)(Cl)C1,,1.13 µM (active)
CCCCCCCCCCCCS,,18.6 µM (active)
OCC(F)(OC(F)(F)C(F)(OC(F)(F)C(F)(F)C(F)(F)F)C(F)(F)F)C(F)(F)F (configuration not stated),,3.43 µM (active) and 4.31 µM (active)
CC(C)(C)c1cccc(O)c1,inactive,
CC(=O)OCC=C(C)CCC=C(C)CCC=C(C)C,inactive,
O=C(O)C(F)(F)C(F)(F)C(F)(F)C(F)(F)C(F)(F)C(F)(F)C(F)(F)C(F)F,inactive,
NC(=O)c1c(Cl)cccc1Cl,inactive,
C=C(C)C(=O)OCCC(F)(F)C(F)(F)C(F)(F)C(F)(F)C(F)(F)C(F)(F)C(F)(F)C(F)(F)F,inactive,
Nc1ccc(N)c([N+](=O)[O-])c1,inactive,
COc1ccccc1NC(=O)CC(C)=O,inactive,
CC1=CC(C)C(C=O)C(C)C1 (configuration not stated) (tested in a mixture with another compound),inactive,
c1ccc2c(c1)-c1ccc3ccc4cccc5cc-2c1c3c45,inactive,
CC(=O)OC(C)(C)C1CC=C(C)CC1 (configuration not stated),inactive,
CC1(C)[C@H](C=C(Cl)Cl)[C@H]1C(=O)OCc1cccc(Oc2ccccc2)c1,inactive,
O=S(=O)(O)C(F)(F)C(F)(F)OC(F)(F)C(F)(F)F,inactive,
CCCCCCCCCC(=O)OCC,,26.9 µM (active)
CCOC(=O)CCCCCCCCC(=O)OCC,inactive,
C=C(F)C(=O)OC(C(F)(F)F)C(F)(F)F,inactive,
OCCN1CCOCC1,inactive,
C=CC(=O)OCC(CO)(COC(=O)C=C)COC(=O)C=C,,1.39 µM (active)

# Read-out: Interleukin 2 (IL2), IL2 (gene 3558)
# Experiment: BSK_BT_xIL2: BioMAP Diversity Plus: BT Assay for Interleukin 2 (IL2) Biomarker Activity (AID 2284245)
# Conditions: primary human B cells with PBMC
# How it was run: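 Co-cultures of primary human B cells and PBMC are treated with chemical and sampled at 24 h. IL-2 secretion is quantified by Luminex xMAP, with DMSO-treated wells as baseline.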
SMILES,outcome,AC50
O=C1OC2(c3ccc(O)cc3Oc3cc(O)ccc32)c2ccccc21,inactive,
CC=CC(=O)C1=C(C)C=CCC1(C)C,inactive,
c1ccc(Sc2ccccc2)cc1,inactive,
O=C(O)C(F)(F)OC(F)(F)C(F)(F)OC(F)(F)C(F)(F)C(F)(F)C(F)(F)F,inactive,
CCCCCCCC1CCCC1=O (configuration not stated),inactive,
CCC(=O)OCC=Cc1ccccc1,inactive,
CC(C)Cc1ccc(C(C)C(=O)O)cc1 (configuration not stated),inactive,
CC(=O)CCC=C(C)CCC=C(C)C,inactive,
CCOC(=O)C=Cc1ccccc1,inactive,
C=C1CC/C=C(\C)CC[C@@H]2[C@@H]1CC2(C)C,inactive,
O=S1(=O)CC(Cl)(Cl)C(Cl)(Cl)C1,,0.703 µM (active)
CCCCCCCCCCCCS,inactive,
OCC(F)(OC(F)(F)C(F)(OC(F)(F)C(F)(F)C(F)(F)F)C(F)(F)F)C(F)(F)F (configuration not stated),inactive,4.97 µM (active)
CC(C)(C)c1cccc(O)c1,inactive,
CC(=O)OCC=C(C)CCC=C(C)CCC=C(C)C,,36.4 µM (active)
O=C(O)C(F)(F)C(F)(F)C(F)(F)C(F)(F)C(F)(F)C(F)(F)C(F)(F)C(F)F,inactive,
NC(=O)c1c(Cl)cccc1Cl,inactive,
C=C(C)C(=O)OCCC(F)(F)C(F)(F)C(F)(F)C(F)(F)C(F)(F)C(F)(F)C(F)(F)C(F)(F)F,inactive,
Nc1ccc(N)c([N+](=O)[O-])c1,inactive,
COc1ccccc1NC(=O)CC(C)=O,inactive,
CC1=CC(C)C(C=O)C(C)C1 (configuration not stated) (tested in a mixture with another compound),inactive,
c1ccc2c(c1)-c1ccc3ccc4cccc5cc-2c1c3c45,,0.709 µM (active)
CC(=O)OC(C)(C)C1CC=C(C)CC1 (configuration not stated),inactive,
CC1(C)[C@H](C=C(Cl)Cl)[C@H]1C(=O)OCc1cccc(Oc2ccccc2)c1,inactive,
O=S(=O)(O)C(F)(F)C(F)(F)OC(F)(F)C(F)(F)F,inactive,
CCCCCCCCCC(=O)OCC,inactive,
CCOC(=O)CCCCCCCCC(=O)OCC,inactive,
C=C(F)C(=O)OC(C(F)(F)F)C(F)(F)F,inactive,
OCCN1CCOCC1,inactive,
C=CC(=O)OCC(CO)(COC(=O)C=C)COC(=O)C=C,,1.27 µM (active)
